Results from PubChem BioAssay (Tox21).
A number with no mark means an inactive call. Inconclusive results are not listed. Entries that show only a call come without a potency. Activity calls are given as the source filed them. Unless noted, calls follow the shape of the dose curve; as a rule, active = well fitted curve in the direction sought with a large enough effect in the repeat runs; inconclusive = weak or mixed curves; inactive = no such curve, though single readings can be large; an effect the other way counts as inactive or inconclusive.

Assays:
[1] = qHTS assay to identify small molecule agonists of the estrogen receptor alpha (ER-alpha) signaling pathway in the presence of an antagonist - cell viability counter screen (AID 1259386);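 also: cells exposed to compounds for 22 h at 37 °C before the viability read; nearly all actives have a fitted effect of over 30% in size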; also: potency is read from the fitted curve at half-maximal effect
In short: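 In this counter screen, compound effects on VM7Luc4E2 viability were tested in the presence of the antagonist ICI-182,780 at 10.0nM final. Compounds were dosed at 15 concentrations, exposure lasted 22hr, and the CellTiter-Fluor signal was read.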

[2] = molecular target: Progesterone receptor (Homo sapiens) (UniProt P06401); experiment: qHTS assay to identify small molecule agonists of the progesterone receptor (PR) signaling pathway (AID 1346784; calls by dose curve; also: nearly all actives have a fitted effect of over 30% in size)
In short: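 Using charcoal-stripped serum (2%) to limit endogenous steroids, PR-UAS-bla HEK 293T cells received compounds for 16 hr at 37C after 6 hr plating; beta-lactamase FRET fluorescence was recorded following 2 hr substrate loading at room temperature.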

[3] = molecular target: Progesterone receptor (Homo sapiens) (UniProt P06401); experiment: qHTS assay to identify small molecule antagonists of the progesterone receptor (PR) signaling pathway (AID 1346795; active = well fitted inhibition curve with a large enough effect in the signal ratio in the repeat runs, not every such curve was filed as active; the % refers to the signal ratio; also: potency is read from the fitted curve at half-maximal effect)
In short: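 Inhibition of R5020-induced (1 nM final) beta-lactamase reporter signal in PR-UAS-bla HEK293T cells was scored by FRET fluorescence after overnight (16 hr) compound treatment.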

[4] = qHTS assay to identify small molecule antagonists of the progesterone receptor (PR) signaling pathway - cell viability counter screen (AID 1346798); also: series mostly up to about 92 µM; nearly all actives have a fitted effect of over 50% in size
In short: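 ATP content as viability readout: CellTiter-Glo luminescence, 30 min room temperature, in PR-UAS-bla HEK293T cells after 16 hr compound/R5020 treatment at 37C and 5% CO2.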

[5] = qHTS assay to identify small molecule agonists of the progesterone receptor (PR) signaling pathway - cell viability counter screen (AID 1346799; calls by dose curve; also: nearly all actives have a fitted effect of over 45% in size)
In short: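 Cytotoxicity in PR-bla HEK293T cells: 16 h compound, 37C; CellTiter-Glo added post-FRET read; luminescence after 30 min RT.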

[6] = qHTS assay to identify small molecule antagonists of the TGF-beta/Smad signaling pathway - cell viability counter screen (AID 1346824); also: nearly all actives have a fitted effect of over 50% in size
In short: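 Cytotoxicity counter-screen run in the same wells as the beta-lactamase Smad reporter read: CellTiter-Glo luminescence after 30 min at room temperature. HEK 293T SBE-bla cells had 5 hr compound exposure at 37 C with TGF-beta1 (0.25 ng/mL stock).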

[7] = qHTS assay to identify small molecule agonists of the TGF-beta/Smad signaling pathway - cell viability counter screen (AID 1346829); also: top concentration of the series differs between compounds; nearly all actives have a fitted effect of over 45% in size
In short: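 Compound-treated SBE-bla HEK 293T cells (5 hr, 37 C) were assessed for viability with CellTiter-Glo in parallel with the reporter read.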

[8] = qHTS assay to identify small molecule agonists of the TGF-beta/Smad signaling pathway (AID 1346859; active = well fitted activation curve with a large enough effect in the signal ratio in the repeat runs, not every such curve was filed as active; the % refers to the signal ratio; also: series mostly up to about 77 µM)
In short: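 Stable Smad binding element-beta-lactamase HEK 293T cells; 5 hr compound exposure at 37 C under 5% CO2; 2 hr room-temperature substrate step; fluorescence excited at 405 nm, collected at 460 nm and 530 nm.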

[9] = Human pregnane X receptor (PXR) small molecule agonists, qHTS cell viability counter screen (AID 1346977); also: nearly all actives have a fitted effect of over 50% in size; also: potency is read from the fitted curve at half-maximal effect
In short: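 Readout is CellTiter-Fluor fluorescence from PXR-Luc HepG2 cells. Plated cells rested 5hr, then were treated with compounds for 24hr at 37C and 5% CO2, with reagent present during the last hour.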

[10] = Caspase-3/7 induction in HepG2 cells by small molecules, qHTS assay (AID 1346978); also: nearly all actives have a fitted effect of over 15% in size; also: potency is read from the fitted curve at half-maximal effect
In short: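 Caspase-3/7 induction was measured by Caspase-Glo 3/7 luminescence (30 min, room temperature) after a 17 hr compound exposure of wild-type HepG2 cells seeded at 2,000 per well and pre-incubated 5 hr.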

[11] = Caspase-3/7 induction in CHO-K1 cells by small molecules, qHTS assay (AID 1346980); also: nearly all actives have a fitted effect of over 15% in size
In short: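 Luminescent Caspase-Glo 3/7 read (30min, room temperature) quantified apoptosis induction. Cells were wild-type CHO-K1, treated with compound for 17hr at 37 C and 5% CO2.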

[12] = Caspase-3/7 induction in HepG2 cells by small molecules, qHTS cell viability counter screen (AID 1346981); also: nearly all actives have a fitted effect of over 30% in size; also: potency is read from the fitted curve at half-maximal effect
In short: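 In this quantitative HTS counter screen, compounds delivered in DMSO were left on unmodified HepG2 cells for 16 hr at 37 C. Viability was then determined fluorometrically with CellTiter-Fluor, in parallel with caspase-3/7 induction in the same wells.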

[13] = Caspase-3/7 induction in CHO-K1 cells by small molecules, qHTS cell viability counter screen (AID 1346979); also: nearly all actives have a fitted effect of over 35% in size; also: potency is read from the fitted curve at half-maximal effect
In short: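 To flag cytotoxic compounds, treated CHO-K1 wild-type cells were given CellTiter-Fluor at 16hr and read fluorescently after 1hr at 37C; the caspase-3/7 luminescence was measured in these same wells.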

[14] = molecular target: Nuclear receptor subfamily 1 group I member 2 (Homo sapiens) (UniProt O75469); experiment: Human pregnane X receptor (PXR) small molecule agonists, qHTS assay (AID 1346982); also: nearly all actives have a fitted effect of over 35% in size; also: potency is read from the fitted curve at half-maximal effect
In short: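 Reporter HepG2 cells expressing PXR-Luc are cultured in charcoal-stripped FBS (5%), treated with compounds for 24 hr at 37 C, and assayed by ONE-Glo luminescence after 30 min at room temperature.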

[15] = molecular target: Thyrotropin receptor (Homo sapiens) (UniProt P16473); experiment: qHTS assay to identify small molecule antagonists of the thyroid stimulating hormone receptor (TSHR) signaling pathway (AID 1259385; calls by dose curve; also: nearly all actives have a fitted effect of over 20% in size; also: potency is read from the fitted curve at half-maximal effect)
In short: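 Antagonist mode: compound-treated TSHR-expressing HEK293 cells were stimulated with 1.5 ng/mL TSH (final) in presence of Ro20-1724 for 30 min at RT. HTRF cAMP detection after 1 h; each compound tested at 15 concentrations, triplicate.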

[16] = molecular target: Thyrotropin-releasing hormone receptor (Homo sapiens) (UniProt P34981); experiment: qHTS assay to identify small molecule antagonists of the thyrotropin-releasing hormone receptor (TRHR) signaling pathway (AID 1346877; active = well fitted inhibition curve with a large enough effect in the repeat runs, not every such curve was filed as active; also: series mostly up to about 51 µM)
In short: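 Kinetic fluorescence (3 min, 1 s resolution) following stimulation with TRH at 1 nM final; HEK293 cells bearing human TRHR; 5 min compound preincubation at RT; concentration-response over 15 points, triplicates.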

[17] = molecular target: Nuclear receptor subfamily 1 group I member 2 (Rattus norvegicus) (UniProt Q9R1A7); experiment: Rat pregnane X receptor (rPXR) activation by small molecules, qHTS assay (AID 1346983); settings: rPXR luciferase reporter cells, One-Glo luminescence, 24 h; max activation: hits give high values; also: nearly all actives have a fitted effect of over 20% in size; also: potency is read from the fitted curve at half-maximal effect
In short: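 Luminescent readout (One-Glo luciferase, 30 min room temperature) followed 24 hr compound treatment at 37 C of rPXR cells plated 2,000 per well and preincubated 5hr; qHTS format with compounds delivered in DMSO.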

[18] = molecular target: Thyrotropin-releasing hormone receptor (Homo sapiens) (UniProt P34981); experiment: qHTS assay to identify small molecule agonists of the thyrotropin-releasing hormone receptor (TRHR) signaling pathway (AID 1346891; calls by dose curve;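 also: HEK293 cells expressing TRHR with calcium dye readout; series mostly up to about 58 µM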)
In short: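 In 1536-format, 1500 TRHR-Hek293 cells per well grew 18 h, took up calcium dye for 2 h at 37 °C, received compound, and were read kinetically; 15-point titrations, triplicates.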

[19] = molecular target: Nuclear receptor subfamily 1 group I member 2 (Homo sapiens) (UniProt O75469); experiment: Human pregnane X receptor (PXR) activation by small molecules, qHTS assay (AID 1346985); also: nearly all actives have a fitted effect of over 40% in size; also: potency is read from the fitted curve at half-maximal effect
In short: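 DPX-2 cells (HepG2 co-transfected with a PXR response element and a CYP3A4-promoter luciferase construct) were seeded at 2,000 per well, rested 5 hr at 37C, then exposed to DMSO-dissolved compounds for 24 hr. Activation was read as luciferase luminescence.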

[20] = molecular target: Nuclear receptor subfamily 1 group I member 2 (Homo sapiens) (UniProt O75469); experiment: CYP3A4 induction through human pregnane X receptor (PXR) by small molecules, qHTS assay (AID 1346984); also: potency is read from the fitted curve at half-maximal effect; nearly all actives have a fitted effect of over 40% in size
In short: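 Induction measured in HepG2-based DPX-2 cells co-expressing human PXR and a CYP3A4 promoter-driven luciferase. After a 24-hour compound exposure, cells received CYP3A4 luciferin substrate at 3uM final for 3 hours, and light output was then recorded.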

Nuclear receptor subfamily 1 group I member 2 (Rattus norvegicus), sequence (Q9R1A7 whole entry, looked up): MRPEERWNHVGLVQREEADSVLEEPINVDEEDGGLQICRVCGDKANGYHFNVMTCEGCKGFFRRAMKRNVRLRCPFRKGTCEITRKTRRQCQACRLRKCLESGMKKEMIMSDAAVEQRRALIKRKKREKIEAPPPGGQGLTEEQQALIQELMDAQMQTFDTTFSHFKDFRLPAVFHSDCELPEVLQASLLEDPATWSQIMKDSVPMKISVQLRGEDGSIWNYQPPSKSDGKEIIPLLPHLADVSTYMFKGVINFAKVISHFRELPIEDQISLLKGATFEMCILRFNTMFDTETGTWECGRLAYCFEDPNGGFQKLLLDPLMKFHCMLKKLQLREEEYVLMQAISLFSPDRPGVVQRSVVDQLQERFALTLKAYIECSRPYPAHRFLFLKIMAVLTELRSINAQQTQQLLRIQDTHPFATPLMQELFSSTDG
Nuclear receptor subfamily 1 group I member 2 (Homo sapiens), sequence (O75469 whole entry, looked up): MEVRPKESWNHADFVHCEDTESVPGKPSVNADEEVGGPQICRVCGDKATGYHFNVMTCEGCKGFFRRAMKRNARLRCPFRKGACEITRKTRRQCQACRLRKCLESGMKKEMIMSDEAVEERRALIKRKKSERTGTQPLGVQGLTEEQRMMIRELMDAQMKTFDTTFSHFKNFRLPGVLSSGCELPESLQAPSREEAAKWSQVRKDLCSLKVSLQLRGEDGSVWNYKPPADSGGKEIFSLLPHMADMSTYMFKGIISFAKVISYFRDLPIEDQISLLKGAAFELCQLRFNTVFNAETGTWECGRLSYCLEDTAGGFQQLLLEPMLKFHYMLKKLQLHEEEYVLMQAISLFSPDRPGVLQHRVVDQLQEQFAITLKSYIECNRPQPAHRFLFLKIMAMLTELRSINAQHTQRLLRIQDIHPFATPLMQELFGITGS
Thyrotropin-releasing hormone receptor (Homo sapiens), sequence (P34981 whole entry, looked up): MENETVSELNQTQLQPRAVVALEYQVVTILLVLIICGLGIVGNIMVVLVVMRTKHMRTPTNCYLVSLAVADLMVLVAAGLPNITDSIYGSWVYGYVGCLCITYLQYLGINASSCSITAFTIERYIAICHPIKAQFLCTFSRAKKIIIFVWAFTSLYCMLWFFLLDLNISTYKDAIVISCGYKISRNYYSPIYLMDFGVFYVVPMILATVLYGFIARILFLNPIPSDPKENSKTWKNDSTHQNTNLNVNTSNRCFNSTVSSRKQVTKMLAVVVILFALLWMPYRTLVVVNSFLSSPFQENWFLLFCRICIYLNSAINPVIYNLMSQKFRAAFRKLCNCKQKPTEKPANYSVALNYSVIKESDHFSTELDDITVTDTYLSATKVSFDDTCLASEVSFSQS
Progesterone receptor (Homo sapiens), sequence (P06401 whole entry, looked up): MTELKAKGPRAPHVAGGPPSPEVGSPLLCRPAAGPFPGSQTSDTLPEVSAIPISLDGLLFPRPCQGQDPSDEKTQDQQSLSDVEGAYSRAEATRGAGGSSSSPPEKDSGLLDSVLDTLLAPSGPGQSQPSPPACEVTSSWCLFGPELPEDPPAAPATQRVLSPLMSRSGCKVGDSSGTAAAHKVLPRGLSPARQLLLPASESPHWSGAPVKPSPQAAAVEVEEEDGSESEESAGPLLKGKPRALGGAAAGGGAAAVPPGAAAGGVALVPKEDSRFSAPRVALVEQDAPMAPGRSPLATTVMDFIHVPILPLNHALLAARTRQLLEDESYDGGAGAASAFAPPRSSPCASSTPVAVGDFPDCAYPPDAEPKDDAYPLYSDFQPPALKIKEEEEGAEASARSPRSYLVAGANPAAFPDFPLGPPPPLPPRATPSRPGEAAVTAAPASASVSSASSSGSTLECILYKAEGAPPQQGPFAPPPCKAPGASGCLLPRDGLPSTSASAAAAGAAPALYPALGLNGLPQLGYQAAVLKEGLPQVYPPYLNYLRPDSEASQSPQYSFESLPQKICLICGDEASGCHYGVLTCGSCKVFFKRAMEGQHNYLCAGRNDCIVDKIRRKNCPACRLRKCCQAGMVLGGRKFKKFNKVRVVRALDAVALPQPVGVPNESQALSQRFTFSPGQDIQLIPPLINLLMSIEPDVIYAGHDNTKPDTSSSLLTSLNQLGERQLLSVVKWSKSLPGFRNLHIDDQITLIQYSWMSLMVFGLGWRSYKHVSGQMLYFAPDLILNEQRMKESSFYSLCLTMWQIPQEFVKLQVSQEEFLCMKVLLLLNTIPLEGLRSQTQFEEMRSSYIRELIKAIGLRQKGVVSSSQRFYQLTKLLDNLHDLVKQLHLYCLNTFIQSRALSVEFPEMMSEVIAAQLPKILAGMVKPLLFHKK
Thyrotropin receptor (Homo sapiens), sequence (P16473 whole entry, looked up): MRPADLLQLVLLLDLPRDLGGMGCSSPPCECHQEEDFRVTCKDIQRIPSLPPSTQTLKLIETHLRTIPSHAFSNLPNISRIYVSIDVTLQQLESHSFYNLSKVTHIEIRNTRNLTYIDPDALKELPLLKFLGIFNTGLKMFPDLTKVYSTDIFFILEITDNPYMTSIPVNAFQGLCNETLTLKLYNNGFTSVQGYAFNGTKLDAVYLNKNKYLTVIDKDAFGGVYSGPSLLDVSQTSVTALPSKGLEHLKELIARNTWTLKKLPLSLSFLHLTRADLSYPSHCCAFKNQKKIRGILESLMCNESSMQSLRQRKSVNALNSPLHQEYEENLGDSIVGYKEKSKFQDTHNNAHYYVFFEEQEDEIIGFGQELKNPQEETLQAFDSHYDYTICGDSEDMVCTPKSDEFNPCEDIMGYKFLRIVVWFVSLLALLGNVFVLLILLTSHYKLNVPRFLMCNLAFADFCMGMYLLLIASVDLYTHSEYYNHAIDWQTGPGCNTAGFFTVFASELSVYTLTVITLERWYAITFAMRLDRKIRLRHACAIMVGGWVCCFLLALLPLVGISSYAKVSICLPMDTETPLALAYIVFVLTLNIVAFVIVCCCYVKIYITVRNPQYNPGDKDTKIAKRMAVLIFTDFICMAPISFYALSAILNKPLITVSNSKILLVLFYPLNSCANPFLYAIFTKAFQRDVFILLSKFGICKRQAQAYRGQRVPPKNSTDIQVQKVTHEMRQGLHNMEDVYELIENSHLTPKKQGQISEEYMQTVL

In the case of CCC1CO1 (centres undefined), the Potency [1] was “inactive”, the Potency [2] was “inactive” and the Potency [3] was “inactive”. The Potency [4] was “inactive”, the Potency [5] was “inactive” and the Potency [6] was “inactive”. For the same compound, the Potency [7] was “inactive”, the Potency [8] was “inactive” and the Potency [9] was “inactive”. The Potency [10] was “inactive”, the Potency [11] was “inactive” and the Potency [12] was “inactive”.
For CC(=O)Nc1ccc(C)cc1C, the Potency [1] was “inactive”, the Potency [2] was “inactive” and the Potency [3] was “inactive”. For the same compound, the Potency [4] was “inactive”, the Potency [5] was “inactive” and the Potency [6] was “inactive”. The Potency [7] was “inactive”, the Potency [8] was “inactive” and the Potency [9] was “inactive”. For the same compound, the Potency [10] was “inactive”, the Potency [13] was “inactive” and the Potency [11] was “inactive”. For the same compound, the Potency [12] was “inactive” and the Potency [14] was “inactive”.
For COc1cc(C(=O)NC2CCN(C)CC2)ccc1Nc1ncc2c(n1)N(C1CCCC1)CC(F)(F)C(=O)N2C, the Potency [15] was 11.2 µM (active), the Potency [2] was “inactive” and the outcome [16] was “inactive”. The Potency [9] was 8.88 µM (active), the Potency [10] was 22.3 µM (active) and the Potency [13] was 0.499 µM (active). The Potency [12] was 15.8 µM (active) and the Potency [14] was 19.9 µM (active).
With CN(C)CCC=C1c2ccccc2C=Cc2ccccc21 the Potency [15] was 29.8 µM (active), the Potency [2] was “inactive” and the Potency [6] was “inactive”. The Potency [7] was “inactive”, the Potency [8] was “inactive” and the Potency [9] was 13.3 µM (active). The Potency [11] was “inactive”, the Potency [12] was “inactive” and the max activation [17] was 0.747%.
In the case of COc1cc(N)c(Cl)cc1C(=O)NC1CCN(CCCOc2ccc(F)cc2)CC1OC (centres undefined), the Potency [1] was “inactive”, the Potency [2] was “inactive” and the Potency [3] was 29.8 µM (active). The Potency [4] was “inactive”, the Potency [5] was “inactive” and the Potency [6] was “inactive”. For the same compound, the Potency [7] was “inactive”, the Potency [8] was “inactive” and the outcome [16] was “inactive”. The Potency [18] was “inactive”, the Potency [9] was 29.8 µM (active) and the Potency [10] was “inactive”. For the same compound, the Potency [11] was “inactive”, the max activation [17] was -2.9% and the Potency [19] was “inactive”.
With Nc1ccc(N=Nc2ccccc2)c(N)c1 the Potency [1] was 26.7 µM (active), the Potency [2] was “inactive” and the Potency [3] was 47.5 µM (active). The Potency [4] was “inactive”, the Potency [5] was “inactive” and the Potency [6] was “inactive”. For the same compound, the Potency [7] was “inactive”, the Potency [8] was “inactive” and the outcome [16] was “inactive”. The Potency [18] was “inactive”, the Potency [13] was 59.8 µM (active) and the Potency [11] was “inactive”. The Potency [12] was 53.3 µM (active) and the Potency [14] was 1.69 µM (active).
For C/C=C\C/C=C/CCCCCCCCOC(C)=O, the Potency [15] was “inactive”, the Potency [2] was “inactive” and the Potency [7] was “inactive”. The Potency [8] was “inactive”, the outcome [16] was “inactive” and the Potency [18] was “inactive”. The Potency [9] was “inactive”, the Potency [10] was “inactive” and the Potency [11] was “inactive”. The Potency [12] was “inactive” and the Potency [14] was 61.1 µM (active).
For CCCC(C(=O)OCCN(CC)CC)(c1ccccc1)c1ccccc1, the Potency [15] was “inactive”, the Potency [2] was “inactive” and the Potency [4] was “inactive”. For the same compound, the Potency [6] was “inactive”, the Potency [7] was “inactive” and the Potency [8] was “inactive”. The Potency [18] was “inactive”, the Potency [9] was 26.6 µM (active) and the Potency [10] was “inactive”. For the same compound, the Potency [11] was “inactive”, the Potency [17] was 22.4 µM (active) and the Potency [20] was 10 µM (active). The Potency [19] was 15.8 µM (active).
For CC(C)Nc1cccnc1N1CCN(C(=O)c2cc3cc(NS(C)(=O)=O)ccc3[nH]2)CC1, the Potency [15] was “inactive”, the Potency [2] was “inactive” and the Potency [5] was “inactive”. For the same compound, the Potency [6] was “inactive”, the Potency [7] was “inactive” and the Potency [8] was “inactive”. The Potency [9] was “inactive”, the Potency [10] was “inactive” and the Potency [13] was “inactive”. For the same compound, the Potency [11] was “inactive”, the Potency [12] was “inactive” and the Potency [14] was “inactive”. For the same compound, the max activation [17] was 0.79% and the Potency [19] was “inactive”.
In the case of CN(C)CCN1C(=O)c2ccccc2N(C)c2ccccc21, the Potency [1] was “inactive”, the Potency [2] was “inactive” and the Potency [3] was “inactive”. For the same compound, the Potency [4] was “inactive”, the Potency [5] was “inactive” and the Potency [6] was “inactive”. The Potency [7] was “inactive”, the Potency [8] was “inactive” and the outcome [16] was “inactive”. The Potency [18] was “inactive”, the Potency [9] was “inactive” and the Potency [13] was “inactive”. For the same compound, the Potency [11] was “inactive”, the Potency [12] was “inactive” and the max activation [17] was 5.5%.
For CC(=O)OCC(=O)NCCCOc1cccc(CN2CCCCC2)c1, the Potency [1] was “inactive”, the Potency [2] was “inactive” and the Potency [3] was “inactive”. The Potency [6] was “inactive”, the Potency [7] was “inactive” and the Potency [8] was “inactive”. The Potency [9] was “inactive”, the Potency [10] was “inactive” and the Potency [13] was “inactive”. For the same compound, the Potency [11] was “inactive”, the Potency [12] was “inactive” and the Potency [14] was “inactive”. For the same compound, the max activation [17] was -1.53% and the Potency [19] was “inactive”.
